Data as given in PubChem BioAssay AID1159580 (chemical genetic matrix, 2015).
Where “and” joins values, the source holds several entries; their conditions need not be identical. Equal values may be shown once. The whole screen tested about 5,500 compounds, of which about 2,000 (36%) were called active. Inconclusive results (about 18%) are left out. Rule as the data show it: active = normalized growth mostly below about 0.91 (no sharp cut-off); inconclusive = no clear call, values can overlap the other calls; inactive = mostly above about 0.92. The list shows a part of the results.

Test: chemical genetic growth profiling, strain panel (AID 1159580);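 also: tested at 20 µM; growth read once vehicle control cultures reached saturation at 30 °C; 1 = growth at the plate median or of vehicle wells; lower values mean less growth of the strain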
Conditions: S. cerevisiae deletion strains, growth OD

Measured: normalized growth

COC(=O)CCC(C)[C@H]1CCC2C3C(C[C@H](O)[C@@]21C)[C@@]1(C)CC[C@@H](O)C[C@H]1C[C@H]3O (some centres undefined)
inactive: locus YAL013W, strain DEP1, hits give low values 1.03 | locus YAL021C, strain ccr4, hits give low values 1.01 | locus YAL026C, strain drs2, hits give low values 0.997 | locus YAL030W, strain snc1, hits give low values 1.01 | locus YBL061C, strain skt5, hits give low values 1.01 | locus YBR009C, strain hhf1, hits give low values 1 | locus YBR021W, strain FUR4, hits give low values 0.952 | locus YBR023C, strain chs3, hits give low values 1 | locus YBR171W, strain sec66, hits give low values 1.01 | locus YBR229C, strain ROT2, hits give low values 1.03 | locus YBR279W, strain paf1, hits give low values 1.01 | locus YCL011C, strain gbp2, hits give low values 1.02 | locus YCL016C, strain dcc1, hits give low values 1.02 | locus YCL029C, strain bik1, hits give low values 1.04 | locus YCL061C, strain MRC1, hits give low values 1.02 | locus YCL069W, strain vba3, hits give low values 1 | locus YCR088W, strain abp1, hits give low values 1.02 | locus YDL005C, strain med2, hits give low values 0.999 | locus YDL035C, strain GPR1, hits give low values 1.01 | locus YDL040C, strain nat1, hits give low values 1.01 | locus YDL074C, strain BRE1, hits give low values 0.983 | locus YDL101C, strain DUN1, hits give low values 1.01 | locus YDL185W, strain tfp1, hits give low values 1.02 | locus YDL192W, strain arf1, hits give low values 1.02 | locus YDR001C, strain nth1, hits give low values 1.01 | locus YDR069C, strain doa4, hits give low values 1 | locus YDR101C, strain arx1, hits give low values 1.01 | locus YDR137W, strain rgp1, hits give low values 1.07 | locus YDR150W, strain NUM1, hits give low values 1.02 | locus YDR159W, strain sac3, hits give low values 0.994 | locus YDR162C, strain NBP2, hits give low values 1.02 | locus YDR195W, strain ref2 1 | locus YDR297W, strain sur2, hits give low values 1.01 | locus YDR318W, strain mcm21, hits give low values 1.01 | locus YDR334W, strain swr1, hits give low values 1.01 | locus YDR335W, strain msn5, hits give low values 1.01 | locus YDR388W, hits give low values 1.02 | locus YDR392W, strain spt3, hits give low values 0.965 | locus YDR502C, strain sam2, hits give low values 1.02 | locus YEL003W, strain gim4, hits give low values 1.01 | locus YEL037C, strain rad23, hits give low values 1.01 | locus YEL061C, strain CIN8 (second series), hits give low values 1.01 | locus YEL061C, strain CIN8, hits give low values 1 | locus YER015W, strain faa2, hits give low values 1.02 | locus YER016W, strain bim1, hits give low values 1.01 | locus YER110C, hits give low values 1.02 | locus YER111C, strain swi4, hits give low values 1.01 | locus YER155C, strain BEM2 (second series), hits give low values 1.02 | locus YER155C, strain BEM2, hits give low values 1.02 | locus YER167W, strain BCK2, hits give low values 1 | locus YFR010W, strain ubp6, hits give low values 0.996 | locus YGL078C, strain dbp3, hits give low values 1.02 | locus YGL086W, strain mad1, hits give low values 1.01 | locus YGL167C, strain pmr1, hits give low values 1.01 | locus YGL173C, strain kem1, hits give low values 1.01 | locus YGL227W, strain vid30, hits give low values 1.02 | locus YGL240W, strain doc1, hits give low values 1.04 | locus YGL248W, strain PDE1, hits give low values 1.01 | locus YGL253W, strain hxk2, hits give low values 0.96 | locus YGR078C, strain PAC10, hits give low values 1 | locus YGR135W, strain pre9, hits give low values 1 | locus YGR252W, strain gcn5, hits give low values 0.909 | locus YHR013C, strain ard1, hits give low values 1.02 | locus YHR027C, strain rpn1, hits give low values 1 | locus YHR030C, strain SLT2, hits give low values 1.02 and 1.01 | locus YHR079C, strain IRE1 (second series), hits give low values 1.03 | locus YHR079C, strain IRE1, hits give low values 0.984 | locus YHR094C, strain hxt1, hits give low values 1.06 | locus YHR129C, strain ARP1, hits give low values 1.01 | locus YHR142W, strain chs7, hits give low values 0.976 | locus YHR200W, strain rpn10, hits give low values 1 | locus YIL066C, strain RNR3, hits give low values 1.01 | locus YIL073C, strain SPO22, hits give low values 1.07 | locus YIL125W, strain kgd1, hits give low values 1.03 | locus YIR030C, strain dcg1, hits give low values 1.03 | locus YJL092W, strain hpr5, hits give low values 1.01 | locus YJL095W, strain BCK1 (second series), hits give low values 1.02 | locus YJL095W, strain BCK1, hits give low values 0.976 and 0.998 | locus YJL115W, strain asf1, hits give low values 1.01 | locus YJL129C, strain trk1, hits give low values 1.03 | locus YJL134W, strain LCB3, hits give low values 1.03 | locus YJL154C, strain vps35, hits give low values 1.02 | locus YJL164C, strain tpk1, hits give low values 1.01 | locus YJL166W, strain qcr8, hits give low values 1.02 | locus YJL168C, strain set2, hits give low values 1.03 | locus YJL187C, strain SWE1 (second series), hits give low values 1.02 | locus YJL187C, strain SWE1, hits give low values 1.01 | locus YJR043C, strain POL32, hits give low values 0.999 | locus YJR066W, strain TOR1, hits give low values 0.949
